From PubChem BioAssay AID926 (National Center for Advancing Translational Sciences (NCATS), 2007)
The campaign covered roughly 73,000 compounds. About 350 (0.48%) were called active. Inconclusive results (about 17%) are left out. The call rests on the fitted dose curve; in most records, active means well fitted activation curve with a large enough effect in the main read-out, with a control signal flat (not every such curve was filed as active); inconclusive means small, poorly fitted or top-dose-only effect, or a change in a side signal; inactive means no such curve, though single readings can be large or run the other way; reference of the percent scale not stated here. The list comes from a sample in which actives are over-represented; it also holds similar structures and randomly drawn compounds.

Tests used:
[1] = qHTS Assay for Agonists of the Thyroid Stimulating Hormone Receptor; settings: HEK293-CNG-TSHR cells, membrane potential dye, cAMP; measured here: parental cells max response
Method in brief: (§1)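 HEK 293 cells stably expressing TSHR and a modified CNG channel, with CNG-only parental cells as counterscreen, were preloaded 60 min at room temperature with membrane potential dye containing 100 uM RO 20-1724. Compound exposure was 30 min, and depolarization was read as fluorescence at 590 nm.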

[2] = target: Thyrotropin receptor (Homo sapiens) (UniProt P16473); assay: as above; settings: HEK293-CNG-TSHR cells (CNG channel as cAMP sensor), membrane potential dye, cAMP; series mostly up to 57.1 µM
Method in brief: as §1
Potency means the concentration at half of the fitted maximal effect.

Chain of Thyrotropin receptor (Homo sapiens) (P16473 whole entry, looked up): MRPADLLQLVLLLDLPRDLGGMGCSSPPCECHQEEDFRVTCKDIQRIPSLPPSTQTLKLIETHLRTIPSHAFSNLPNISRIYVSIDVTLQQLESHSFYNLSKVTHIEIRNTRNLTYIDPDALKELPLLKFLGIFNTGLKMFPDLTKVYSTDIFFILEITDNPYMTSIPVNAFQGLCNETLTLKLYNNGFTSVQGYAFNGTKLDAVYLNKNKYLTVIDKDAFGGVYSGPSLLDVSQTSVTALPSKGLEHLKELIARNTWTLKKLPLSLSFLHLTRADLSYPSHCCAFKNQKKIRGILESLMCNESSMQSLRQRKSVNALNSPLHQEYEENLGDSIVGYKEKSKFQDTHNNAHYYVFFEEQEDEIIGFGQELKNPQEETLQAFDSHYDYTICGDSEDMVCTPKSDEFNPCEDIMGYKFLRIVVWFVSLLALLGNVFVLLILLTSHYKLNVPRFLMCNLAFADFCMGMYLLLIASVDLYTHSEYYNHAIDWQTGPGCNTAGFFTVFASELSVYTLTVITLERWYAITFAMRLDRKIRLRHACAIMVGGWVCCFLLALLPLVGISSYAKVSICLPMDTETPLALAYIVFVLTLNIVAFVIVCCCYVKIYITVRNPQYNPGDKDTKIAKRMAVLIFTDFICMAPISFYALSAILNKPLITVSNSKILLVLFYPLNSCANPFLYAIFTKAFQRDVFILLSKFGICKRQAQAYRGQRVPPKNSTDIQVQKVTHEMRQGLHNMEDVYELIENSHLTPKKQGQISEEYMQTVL

Row | SMILES | activation [1] | Potency [2] | activation [2]
1 | O=C(COC(=O)C12CC3CC(CC(C3)C1)C2)NCc1ccco1 | -8.57% | 0.794 µM (active) | –
2 | CC(Cc1ccccc1)C(=O)N(C)Cc1ccccc1 (stereo not given) | 16.5% | inactive | –
3 | CN(C)CCCCNC(=O)c1ccc(Cc2nc3ccccc3[nH]2)cc1 | 3.13% | inactive | –
4 | O=C(Cc1nn[nH]n1)NCCC1=CCCCC1 | 15.8% | inactive | –
5 | Cc1ccc(C(=O)CS(C)(=O)=O)cc1 | 1.73% | inactive | –
6 | c1ccc(-c2nnc3n2NC(c2ccc4c(c2)OCO4)S3)cc1 (stereo not given) | 27.8% | 25.1 µM (active) | –
7 | C=C(C)COc1ccc(-c2n[nH]c(C)c2-c2ccccc2)c(O)c1 | 17.3% | inactive | –
8 | COC(=O)c1ccc(/C=N\n2c(C)nnc2C)cc1 | 10.1% | inactive | –
9 | CCc1ccccc1N(CC(=O)NCCSCc1ccco1)S(C)(=O)=O | 6.61% | – | 16.8% [at 11.4 µM] (inactive)
10 | COC(=O)[C@@]1(Cc2ccc(F)cc2)[C@H]2c3cc(C(=O)N(C)C)n(CCc4c[nH]c5ccc(OC)cc45)c3C[C@H]2CN1C(=O)c1ccccc1 | 3.36% | inactive | –
11 | COc1ccc(-c2nnn(Cc3nc(N)nc(N4CCCCC4)n3)n2)cc1 | 22% | 31.6 µM (active) | –
12 | O=C(Cn1cc2c(n1)CCCCC2)NCCN1CCOCC1 | 1.85% | inactive | –
13 | Cn1c(=O)n2n(c1=O)[C@H]1[C@H](O)[C@H]3O[C@H]3C(=O)[C@H]1CC2 | 0.42% | – | -7.07% [at 11.4 µM] (inactive)
14 | O=C(Cn1nnc2ccccc2c1=O)Nc1cc(C(F)(F)F)ccc1N1CCOCC1 | 17.2% | inactive | –
15 | Cc1nnc(NC(=O)CCC(=O)N2CCC(C)CC2)s1 | 5.36% | inactive | –
16 | O=C(CC1Nc2ccccc2NC1=O)Nc1ccccc1 (stereo not given) | -1.43% | inactive | –
17 | CCOC(=O)[C@]1(C(/C=C/c2ccco2)NC(=O)OC)CCCC1=O (stereo not given in full) | 0.322% | – | 14% [at 11.4 µM] (inactive)
18 | CCOc1ccccc1C1NC(=O)NC(C)=C1C(=O)OCc1ccco1 (stereo not given) | 0.325% | inactive | –
19 | CCC[C@@H]1C[C@@]1(CCC)C(NC(=O)c1ccc(-c2ccccc2)cc1)c1cccc(Cl)c1 (stereo not given in full) | -2.94% | inactive | –
20 | CCOc1ccc(-c2nnn(CC(=O)N3CCN(c4ccc(OC)cc4)CC3)n2)cc1OCC | -8.4% | inactive | –
21 | C/C(CCN1CCCCc2nc(C)c(C)cc21)=N\O[C@@H](C)c1cn([C@@H]2COC[C@@H]2O)nn1 | 6.27% | – | 4.59% [at 11.4 µM] (inactive)
22 | Cn1c(=O)n(C)c2cc(CNc3ccc(N4CCOCC4)c(C(=O)O)c3)ccc21 | 3.63% | inactive | –
23 | C[C@@H](c1ccccc1)N1C(=O)[C@H]2[C@H]3[C@H](O)[C@H](O)C/C(=N/OC[C@@H](O)COCc4ccco4)[C@@H]3CC[C@@H]2C1=O | 5.7% | – | -3.6% [at 11.4 µM] (inactive)
24 | COc1ccc(-c2nc(-c3ccccc3)no2)c(OC)c1 | 7.25% | inactive | –
25 | c1ccc(Nc2n[nH]nc2-c2ccccc2)cc1 | -0.853% | inactive | –
26 | Cc1ccc2c(c1)sc1ncc(NC(=O)c3ccccc3)c(=O)n12 | 11.7% | inactive | –
27 | O=C(OCC(COC(=O)c1ccccc1)(COC(=O)c1ccccc1)COC(=O)c1ccccc1)c1ccccc1 | 20% | inactive | –
28 | COc1ncc2nc(-c3ccc(Cl)cc3)c(=O)n(C)c2n1 | 6.5% | inactive | –

Row | SMILES | activation [1] | Potency [2] | activation [2]
29 | OC(COc1cccc(OCC(O)CN2CCCC2)c1)CN1CCCC1 (stereo not given) | -1.83% | – | -1.13% [at 11.4 µM] (inactive)
30 | CCn1c(COc2ccc(OC)cc2)nnc1SCC(=O)Nc1cc(OC)ccc1OC | 24.1% | inactive | –
31 | C/C(CCN1CCc2nc(-c3ccccc3)c(-c3ccccc3)cc2C1)=N\O[C@@H](C)c1cn([C@@H]2COC[C@@H]2O)nn1 | 0.56% | – | 6.46% [at 11.4 µM] (inactive)
32 | CC(C)(C)[Si](OCC[C@@H]1C[C@@]1(C)[C@@H](NP(=O)(c1ccccc1)c1ccccc1)c1ccccc1)(c1ccccc1)c1ccccc1 | 13.3% | inactive | –
33 | Fc1ccc(-c2nnc3sc(-c4ccc5c(c4)OCO5)nn23)cc1 | 23.4% | inactive | –
34 | CC1(C)S[C@@H]2[C@@H](NC(=O)[C@@H](N)c3ccccc3)C(=O)N2[C@H]1C(=O)O | -1.13% | inactive | –
35 | O=c1c(-c2ccc(F)c(F)c2)nc2cncnc2n1-c1ccccc1 | 19.9% | inactive | –
36 | COC(=O)c1cn(-c2ccccc2)nc1-c1cccnc1 | 9.42% | inactive | –
37 | COC(=O)C(C)Sc1ccc2nnc(-c3cccc(F)c3)n2n1 (stereo not given) | 2.29% | inactive | –
38 | O=C(O)c1nccnc1C(=O)Nc1ccc(Br)cn1 | 3.73% | inactive | –
39 | COC(=O)[C@@]1(C)C=C[C@@H](Cc2ccccc2)N1C(C)=O | 15.2% | inactive | –
40 | N[C@H](C(=O)O)c1ccc(C(=O)O)c(O)c1 | -2.63% | inactive | –
41 | O=C(Cl)c1ccc([N+](=O)[O-])cc1 | -6.7% | inactive | –
42 | O=C(O)c1cc(S(=O)(=O)N2CCCCCC2)c(Cl)cc1Cl | 9.56% | – | 12.9% [at 11.4 µM] (inactive)
43 | COCc1cc(C)nc(Nc2cc(C)ccc2C)c1C#N | 18.4% | inactive | –
44 | COC(=O)C(C(=O)OC)[C@@H]1CCCC(=O)C1 | 4.23% | – | -9.31% [at 11.4 µM] (inactive)
45 | O=C(Cl)c1ccccc1[N+](=O)[O-] | 27% | inactive | –
46 | CN1CCC(CNC(=O)c2ccc(-n3c(=O)c(=O)[nH]c4ccccc43)cc2)CC1 | -0.798% | inactive | –
47 | CCc1ccccc1NC(=O)c1cccs1 | -1.56% | inactive | –
48 | Cc1ccc2nc(-c3ccccc3)cc(C(=O)O)c2c1 | -5.12% | inactive | –
49 | CC(=O)OCC(=O)[C@@]1(O)CC[C@@H]2[C@H]3CCC4=CC(=O)C=C[C@]4(C)[C@]3(F)[C@@H](O)C[C@@]21C | -1.34% | inactive | –
50 | Cc1cccc(C(=O)O)c1 | 12.6% | inactive | –
51 | CC(C)N(CCNC(=O)c1ccc(-n2c(=O)c(=O)[nH]c3ccccc32)cc1)C(C)C | -3.64% | inactive | –
52 | Cc1cccc(Br)c1 | 15% | inactive | –
53 | Cc1ccc2oc(=O)c3cnn(CC(=O)N4CCN(c5ccccn5)CC4)c3c2c1 | 4.94% | inactive | –
54 | CN1CCCc2cc(C#N)c(=O)[nH]c21 | 7.1% | – | 4.78% [at 11.4 µM] (inactive)
55 | CC(C)N(C(=O)Cn1c(SCC(=O)N2CCN(c3ccccc3)CC2)nc2ccccc21)C(C)C | 11.2% | inactive | –
